Laboratory results taken from PubChem BioAssay AID651812 (National Center for Advancing Translational Sciences (NCATS), 2012).
The whole screen tested about 2,100 compounds, of which about 650 (31%) were called active. Not shown: some 16% with an inconclusive outcome. The list shows a part of the results. A number with no mark means an inactive call. Calls come from the whole dose curve; as a rule, active = well fitted inhibition curve with a large enough effect; inconclusive = small, poorly fitted or top-dose-only effect; inactive = flat fitted curve, though single readings scatter.

assay: qHTS for inhibitors of Vif-A3G interactions: Cherry picks; settings: HeLa A3G-eYFP + Vif (tagged APOBEC3G with the HIV-1 protein that degrades it), 24 h; Potency: eYFP fluorescence increase; series mostly up to 36.9 µM; activity, negative = fluorescence increase: at the top concentration; note: nearly all actives have a fitted effect of over 80% in size; for activity, negative = fluorescence increase: % of control where 0% means no effect
Procedure, shortened: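 Cherry-picked compounds tested at several concentrations on A3G-eYFP/Vif HeLa cells for 24 hours; loss of Vif-driven degradation read as eYFP fluorescence by cytometric plate imaging, 488 nm excitation, 500-530 nm emission.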
Potency is the fitted concentration of half-maximal effect.

Row | Compound | activity, negative = fluorescence increase | Potency
1 | Cc1cc(N(C)C)c(C)cc1/C=C/c1ccnc2ccccc12 | – | 20.6 µM (active)
2 | COc1ccc(NS(=O)(=O)c2cc(NC(=O)c3ccc(=O)[nH]c3)ccc2N2CCCC2)cc1 | -9.79% | –
3 | COc1ccc2o/c(=N/NC(=O)c3cccs3)c(C(N)=O)cc2c1 | – | 14 µM (active)
4 | O=C(Cc1ccccc1)NCc1ccc(-n2cccc2)cc1 | -1.88% | –
5 | Fc1ccc2nc3[nH]c4ccccc4c3nc2c1 | – | 1.4 µM (active)
6 | O=C(N=c1ccn(-c2nc3ccccc3nc2NS(=O)(=O)c2ccc(Cl)cc2)cc1)c1cccs1 | – | 16.4 µM (active)
7 | COc1ccc2nc3ccccc3nc2c1NC(=O)c1ccc(Cl)cc1Cl | – | 2.8 µM (active)
8 | CCN(CC)c1ccc2cc(-c3nnc(-c4ccccc4)o3)c(=O)oc2c1 | – | 0.627 µM (active)
9 | COc1ccc(NC(=O)N(Cc2cc3ccc(OC)cc3[nH]c2=O)CC2CCCO2)cc1 (stereo not drawn) | -0.563% | –
10 | Cc1cc(C)nc(NC(=S)Nc2cccc(Cl)c2Cl)c1 | -1.92% [at 46.1 µM] | –
11 | CO/N=C\CC(=O)Nc1ccc(Cl)c(Cl)c1 | -4.64% | –
12 | CC(CC(=O)Nc1ccc2c(c1)c(=O)n(C)n2Cc1ccc(F)cc1)c1ccccc1 (stereo not drawn) | -4.1% | –
13 | N#C/C(=C/c1ccc(N2CCOCC2)o1)c1ccc(Cl)cc1 | – | 1.46 µM (active)
14 | CC(=O)Nc1cccc(-c2ccnc3c2CC(C(=O)NCc2cccs2)O3)c1 (stereo not drawn) | -2.02% | –
15 | Cc1ccc(-c2cc(C(=O)N/N=C/C(Br)=C/c3ccccc3)n[nH]2)o1 | -8.76% | –
16 | O=C(N/N=C/c1ccc(Cl)cc1)c1cc(-c2cccnc2)nc2ccccc12 | -2.64% | –
17 | C(=C/c1nccc2c1[nH]c1ccccc12)/c1ccc2c(c1)OCO2 | -7.14% | –
18 | CCOc1cc(/C=C2/SC(=S)N(CC3CCCO3)C2=O)ccc1O (stereo not drawn) | – | 20.6 µM (active)
19 | C/C(CCc1ccc2c(c1)OCO2)=N\NC(=S)NC(C)C | -17.7% [at 46.1 µM] | –
20 | Cc1ccc(-c2nc3ccccc3o2)cc1NC(=S)NC(=O)/C=C/c1ccco1 | -14.8% | –
21 | CCN(CC)c1ccc2cc(C(N)=O)c(=N)oc2c1 | – | 23.1 µM (active)
22 | N#Cc1ccc(-c2ccco2)nc1SCc1ccccc1 | -4.02% | –
23 | O=c1c2ccccc2sc2ccc(NCCCN3CCOCC3)cc12 | – | 18.4 µM (active)
24 | CC(C)=CCn1c2ccc(NC(=O)NCc3ccc(F)cc3)cc2c(=O)n1C | -6.27% | –
25 | NC(=S)N/N=C/c1ccccc1OC(=O)/C=C/c1ccccc1 | 1.01% [at 46.1 µM] | –
26 | CC(C)c1ccc(NC(=O)Nc2cnccn2)cc1 | -3.55% | –

Row | Compound | activity, negative = fluorescence increase | Potency
27 | COc1ccc(OC)c(NCc2cccn2-c2nnc(N3CCC(C)CC3)s2)c1 | -2.15% [at 46.1 µM] | –
28 | COc1cc(-c2noc(C)c2/C=C/c2cccc([N+](=O)[O-])c2)cc(OC)c1OC | -7.09% | –
29 | Cc1ccc(C(=O)NN(C)c2nc3ccccc3nc2C(F)(F)F)cc1 | 0.321% | –
30 | Cc1[nH]c2ccccc2c1/C=C/C(=O)c1ccccc1 | – | 23.1 µM (active)
31 | CNC(=S)N/N=C/c1ccc(N2CCOCC2)s1 | -0.534% [at 46.1 µM] | –
32 | CCc1ccc(C(=O)/C=C/c2ccc([N+](=O)[O-])o2)cc1 | – | 14 µM (active)
33 | COc1ccc2nc(N3C(=O)/C(=C/c4ccccc4)NC3=S)sc2c1 | – | 3.66 µM (active)
34 | c1ccc2c(c1)nc(N1CCOCC1)c1nnnn12 | 4.21% [at 46.1 µM] | –
35 | COc1ccccc1N1C(=O)c2cccc3c(C(=O)O)ccc(c23)C1=O | -8.99% | –
36 | CC(C)CN(CC(C)C)c1ccc(/C=C/c2ccnc3ccccc23)cc1 | – | 23.1 µM (active)
37 | N#Cc1c(-c2ccc(F)cc2)c(-c2ccc(F)cc2)nn(CCO)c1=O | – | 12.5 µM (active)
38 | O=C(Nc1nnc(-c2ccc3c(c2)CCCC3)o1)c1c(F)cccc1F | 10.8% [at 46.1 µM] | –
39 | Cc1ccc2nc(C)c(C(=O)NN=C3CCCCCC3)n2c1 | 1.33% | –
40 | Cc1cc(C(F)(F)F)c2c(N)c(C(=O)Nc3cc(C)on3)sc2n1 | – | 8.2 µM (active)
41 | COc1ccc(C2=NOC(C(=O)NCc3ccc(F)cc3)C2)cc1OC (stereo not drawn) | -2.75% | –
42 | COc1ccc(/C=N/NC(=O)c2cc3c(OC)ccc(OC)c3[nH]2)cc1O | -7.72% | –
43 | Cc1ccccc1N1C(=O)c2cccc3c(N(C)CCO)ccc(c23)C1=O | – | 20.6 µM (active)
44 | CC(C)(C)OC(=O)NC(Cc1ccccc1)C(=O)N1CCC(C(=O)NCC(=O)Nc2ccc(F)cc2)CC1 (stereo not drawn) | – | 18.4 µM (active)
45 | COc1cc(OC)cc(C(=O)Nc2ccc(N3CCN(C(=O)c4cccs4)CC3)cc2)c1 | -1.42% | –
46 | N#Cc1c(NC(=O)/C=C/C(=O)O)sc2c1CCN(Cc1ccccc1)C2 | -27.1% [at 46.1 µM] | –
47 | O=C(NCc1cccs1)C1CCN(c2ccc(S(=O)(=O)N3CCOCC3)cc2Cl)CC1 | -2.2% | –
48 | CCS(=O)(=O)N1N=C(c2ccc(C)cc2)CC1c1cc2ccc(OC)cc2nc1Cl (stereo not drawn) | -5.93% [at 46.1 µM] | –
49 | COC(=O)COc1cccc2c(=O)n(CC(=O)NCc3ccccc3)ccc12 | -15.8% | –
50 | COc1ccc(NC(=O)C2Cc3c(-c4cccc(C(C)=O)c4)ccnc3O2)cn1 (stereo not drawn) | 0.238% | –
51 | COc1cc(N2CCCC2)c(OC)cc1/C=C(/C#N)c1ccc(Br)cc1 | – | 8.2 µM (active)
52 | CC(C)COc1ccc(C(=O)N/C(=C/c2cccc([N+](=O)[O-])c2)C(=O)O)cc1 | -7.22% | –

Row | Compound | activity, negative = fluorescence increase | Potency
53 | CC1Sc2ccc(C(=O)NCc3ccccn3)cc2NC1=O (stereo not drawn) | -21% [at 46.1 µM] | –
54 | Cc1ccc2nc3c(cc(S(=O)(=O)c4ccccc4)c(=N)n3Cc3ccco3)c(=O)n2c1 | – | 29.1 µM (active)
55 | O=C1C(=Cc2ccccc2[N+](=O)[O-])Cc2ccccc21 | -41.4% [at 46.1 µM] | –
56 | Cc1cccc(N=C2NC(=O)/C(=C/c3cccn3C)S2)c1 | 0.0988% | –
57 | COc1ccc(C(=O)N/N=C/c2ccccc2OC(=O)c2ccccc2)cc1 | -1.22% | –
58 | Cc1ccc(/C=N/NC(=O)c2cc(-c3ccccc3)nc3ccccc23)o1 | -9.54% | –
59 | Cn1c2ccccc2c2ccc3c(c21)C(=O)C=CC3=O | -5.19% [at 46.1 µM] | –
60 | C=CCNc1nc2cc(-c3cccc(Cl)c3)sc2c(=O)n1C | 0.835% | –
61 | CCN1CCc2c(sc(NC(=O)c3ccc(S(=O)(=O)N(CC)c4ccccc4)cc3)c2C(N)=O)C1 | – | 17.7 µM (active)
62 | N#CC1=C(N)Oc2cc(N)ccc2C1c1cccc(Br)c1 (stereo not drawn) | -12.2% | –
63 | COc1cc(/C=C2\SC(=S)N(NC(=O)c3ccc(O)c(OC)c3)C2=O)ccc1O | – | 13 µM (active)
64 | CCOC(=O)C1CCCN(C(=O)c2ccc3nc(-c4cccc(OC)c4)oc3c2)C1 (stereo not drawn) | -9.04% | –
65 | Cc1ccc(C=NNC(=O)c2cc(-c3cccnc3)nc3ccccc23)o1 | -9.91% | –
66 | CCOc1ccc(-c2cc(C(F)(F)F)c(C#N)c(SCC(=O)Nc3ccccc3)n2)cc1 | – | 18.4 µM (active)
67 | CC(=Nc1ccccc1)C1=C(O)C(Cc2ccccc2)NC1=O (stereo not drawn) | -18.4% | –
68 | CCc1ccc(C(=O)NC(=S)Nc2ccc(N3CCOCC3)cc2)cc1 | 2.8% [at 46.1 µM] | –
69 | COCCNC(=S)N/N=C(\C)c1ccc(OC(F)F)cc1 | -1.7% [at 46.1 µM] | –
70 | O=C1c2cccc3c([N+](=O)[O-])ccc(c23)C(=O)N1c1ccccn1 | – | 5.8 µM (active)
71 | CCCCCCc1cc2cc(-c3nnc(-c4ccccc4)o3)c(=O)oc2cc1O | – | 1.58 µM (active)
72 | C=CCSc1nc2ccccc2n1C(=O)/C=C/c1cc(OC)c(OC)c(OC)c1 | 2.28% | –
73 | COc1cc(/C=C(\C#N)c2nc3ccccc3[nH]2)cc(Cl)c1OCc1ccccc1Cl | – | 18.4 µM (active)
74 | COc1cc(/C=C/c2ccnc3ccccc23)ccc1N(C)C | – | 20.6 µM (active)
75 | O=C(Nc1cc(F)cc(F)c1)c1ccc(NCCc2ccccc2)c([N+](=O)[O-])c1 | – | 14.6 µM (active)
76 | COCCCN(C(C)=O)c1nc(-c2ccc(OC)cc2)cs1 | -3.78% | –
77 | O=[N+]([O-])c1ccc(/C=C/C2=NN(c3ccccc3)C(c3ccco3)C2)o1 (stereo not drawn) | – | 3.66 µM (active)
78 | O=C1/C(=C/c2ccccc2)CN(C(=O)CCN2CCOCC2)C/C1=C\c1ccccc1 | -8.81% | –

Row | Compound | activity, negative = fluorescence increase | Potency
79 | CC(=O)Nc1ccc(NC(=O)C/C(C)=N/NC(N)=S)cc1 | 4.54% [at 46.1 µM] | –
80 | COC(=O)c1c(N2C(=O)[C@H]3[C@@H](C2=O)[C@]2(C(=O)Nc4c(C)cccc42)N2CCC[C@@H]32)sc(C)c1C | -0.0305% | –
81 | Cc1ccc(C(=O)c2cc([N+](=O)[O-])ccc2N2CCOCC2)cc1C | -7.92% | –
82 | CC(C)NC(=S)N/N=C1\CCCCc2ccccc21 | 10.1% [at 46.1 µM] | –
83 | Cc1ccc(/C=N/NC(=O)c2ccc3ccccc3c2)s1 | -17.8% | –
84 | Cc1cc2nc3s/c(=C/c4ccc(-c5ccccc5C(=O)O)o4)c(=O)n3c2cc1C | – | 20.6 µM (active)
85 | COc1ccc2[nH]c(C(=O)N/N=C/c3ccc(OC)c(O)c3)cc2c1 | -3.2% | –
86 | COc1ccc(N=Cc2sc(O)c3ccccc23)cc1 | – | 12.5 µM (active)
87 | O=S(=O)([N-]c1nc2ccccc2nc1-[n+]1ccc(-c2ccncc2)cc1)c1ccccc1 | -2.95% [at 46.1 µM] | –
88 | CC(C)c1ccc(C(=O)NCCCNC(=O)c2cnccn2)cc1 | -3.75% | –
89 | CC(=O)c1cc(NC(=O)c2ccc(C)cc2)c(=O)oc1/C=C/N(C)C | – | 16.4 µM (active)
90 | c1ccc(-c2cnn3c(-c4ccccc4)c(-c4ccccc4)nc3n2)cc1 | – | 3.66 µM (active)
91 | O=C(NCc1ccco1)c1cccc2c1C(=O)c1ccc(N3CCC(Cc4ccccc4)CC3)cc1S2(=O)=O | – | 18.4 µM (active)
92 | CN(C)c1ccc(C2C=C(c3ccc(Cl)cc3OC(F)F)Nc3ncnn32)cc1 (stereo not drawn) | -23.3% | –
93 | O=C(COC(=O)c1ccc(NS(=O)(=O)c2cccs2)cc1O)NCc1ccccc1 | -9.24% | –
94 | CCOC(=O)c1ccc(NC(=S)NC(=O)C2CCCC2)cc1 | 13.5% [at 46.1 µM] | –
95 | O=C1S/C(=C/c2ccc(N3CCOCC3)o2)C(=O)N1Cc1c(F)cccc1Cl | – | 4.44 µM (active)
96 | CCC(=Nc1ccccc1O)C1=C(O)CC(c2ccccc2)CC1=O (stereo not drawn) | -3.16% | –
97 | CCOc1ccc(N(C)c2ccc(/C=C3/SC(=S)NC3=O)cc2)cc1 | – | 17.7 µM (active)
98 | COc1ccccc1-c1cc(C(=O)NN)[nH]n1 | 2.82% | –
99 | O=C(/C=C/c1ccco1)N1CCc2ccccc21 | -6.03% [at 46.1 µM] | –
100 | Cc1c(CCCl)c(Cl)n2c(nc3ccccc32)c1C#N | -5.86% | –
101 | CN(C)C=Nc1c(Br)cc(Br)c2nonc12 | – | 9.2 µM (active)
102 | CCOc1ccccc1C(=O)Nc1c(C(=O)Nc2ccc(F)cc2)oc2ccccc12 | -0.823% [at 46.1 µM] | –
103 | COc1ccc(C(=S)N2CCN(c3cccc(Cl)c3)CC2)c(OC)c1 | 0.538% | –
